Measurements: PubChem BioAssay (NCATS)
Inconclusive results are not listed. Active and inactive are the calls of the source. Unless noted, the call rests on the fitted dose curve; in most records, active means well fitted curve in the direction sought with a large enough effect; inconclusive means small, poorly fitted or top-dose-only effect, or another doubt; inactive means no such curve, though single readings can be large; an effect the other way counts as inactive or inconclusive.

Assays:
[1] = qHTS assay for measurement of the activity of small molecule inhibitors on Zika virus induced Caspase-3 activity in human astrocytoma cells (AID 1224859)
Summary of the method: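 Luminescent caspase-3/7 read-out (30 min reagent, room temperature) in human SNB-19 cells infected 6 h with ZIKV (2 FFU/cell) after 1 h compound pre-incubation; Data were normalised to uninfected and infected wells.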

[2] = target: Atrial natriuretic peptide receptor 1 (Homo sapiens) (UniProt P16066); experiment: Natriuretic polypeptide receptor (hNpr1) antagonism - Pilot screen (AID 1347049; calls by dose curve;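 further: agonist-evoked cGMP luminescence read 20 min after hNppA addition; series mostly up to about 58 µM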)
Sequence of Atrial natriuretic peptide receptor 1 (Homo sapiens) (P16066 whole entry, looked up): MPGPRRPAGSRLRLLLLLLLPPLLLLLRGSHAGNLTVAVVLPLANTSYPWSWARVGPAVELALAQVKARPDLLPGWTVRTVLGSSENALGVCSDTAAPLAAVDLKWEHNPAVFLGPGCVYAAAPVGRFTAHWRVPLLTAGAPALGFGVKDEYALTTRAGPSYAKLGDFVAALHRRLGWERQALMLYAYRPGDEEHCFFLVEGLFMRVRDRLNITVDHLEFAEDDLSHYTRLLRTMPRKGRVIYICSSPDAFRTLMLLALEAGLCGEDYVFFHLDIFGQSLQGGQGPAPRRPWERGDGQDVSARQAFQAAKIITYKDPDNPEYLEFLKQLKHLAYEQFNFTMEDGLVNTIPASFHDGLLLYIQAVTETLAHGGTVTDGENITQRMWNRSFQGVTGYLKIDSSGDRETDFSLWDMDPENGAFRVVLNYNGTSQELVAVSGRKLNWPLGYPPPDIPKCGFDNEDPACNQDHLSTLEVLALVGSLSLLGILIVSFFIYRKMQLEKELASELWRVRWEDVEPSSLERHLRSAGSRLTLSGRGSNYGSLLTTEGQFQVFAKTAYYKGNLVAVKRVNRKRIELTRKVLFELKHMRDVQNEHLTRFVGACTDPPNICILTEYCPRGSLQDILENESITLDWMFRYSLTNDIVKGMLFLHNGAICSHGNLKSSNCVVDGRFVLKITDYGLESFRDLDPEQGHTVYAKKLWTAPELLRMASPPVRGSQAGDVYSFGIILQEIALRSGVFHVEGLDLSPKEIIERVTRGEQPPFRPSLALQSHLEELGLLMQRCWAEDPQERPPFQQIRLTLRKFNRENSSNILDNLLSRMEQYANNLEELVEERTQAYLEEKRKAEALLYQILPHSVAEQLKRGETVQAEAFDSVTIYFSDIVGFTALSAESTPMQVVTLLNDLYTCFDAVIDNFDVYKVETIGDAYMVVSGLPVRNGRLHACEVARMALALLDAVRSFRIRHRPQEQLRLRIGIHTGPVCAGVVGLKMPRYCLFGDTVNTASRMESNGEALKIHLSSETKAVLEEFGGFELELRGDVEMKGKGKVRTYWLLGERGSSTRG
Summary of the method: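 HEK293 cells expressing hNpr1 and GloSensor cGMP luciferase, 1500/well, loaded with 2% GloSensor reagent 2 h, compound 30 min at room temperature; luminescence read before and 20 min after 0.1 nM hNppA stimulation.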

[3] = NS1 protein of Zika virus - qHTS assay to identify small molecule inhibitors in human HEK 293 cells (AID 1347053); further: series mostly up to about 46 µM; nearly all actives have a fitted effect of over 55% in size
Summary of the method: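 HEK 293 cells, seeded 20 h at 37 C, were pretreated with compound 1 h, then infected with ZIKV MR766 (MOI = 0.5) for 24 h. NS1 was read by TR-FRET with two anti-NS1 antibodies, normalized to uninfected and infected wells.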

[4] = target: T1, Tyrosine-protein phosphatase non-receptor type substrate 1 (Homo sapiens) + Leukocyte surface antigen CD47 (Homo sapiens) (UniProt P78324+Q08722); experiment: CD47-SIRPalpha protein protein interaction - LANCE assay qHTS validation (AID 1347057; active means well fitted curve in the direction sought with a large enough effect in the signal ratio, with a control signal flat, not every such curve was filed as active; the % refers to the signal ratio; further: series mostly up to about 38 µM)
T1 sequence (P78324 whole entry, looked up): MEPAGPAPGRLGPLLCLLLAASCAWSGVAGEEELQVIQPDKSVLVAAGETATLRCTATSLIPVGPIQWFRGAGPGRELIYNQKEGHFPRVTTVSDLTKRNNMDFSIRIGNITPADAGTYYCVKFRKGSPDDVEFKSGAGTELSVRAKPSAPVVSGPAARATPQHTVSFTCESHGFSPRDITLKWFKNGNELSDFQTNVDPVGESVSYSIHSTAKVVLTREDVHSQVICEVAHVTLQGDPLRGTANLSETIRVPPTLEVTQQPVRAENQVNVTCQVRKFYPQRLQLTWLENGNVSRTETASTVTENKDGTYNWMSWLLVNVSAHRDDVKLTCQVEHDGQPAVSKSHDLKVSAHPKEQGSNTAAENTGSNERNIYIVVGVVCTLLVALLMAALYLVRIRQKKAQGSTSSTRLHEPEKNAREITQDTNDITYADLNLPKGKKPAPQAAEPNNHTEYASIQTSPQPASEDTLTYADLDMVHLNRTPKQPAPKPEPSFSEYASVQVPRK
T1 sequence (Q08722 whole entry, looked up): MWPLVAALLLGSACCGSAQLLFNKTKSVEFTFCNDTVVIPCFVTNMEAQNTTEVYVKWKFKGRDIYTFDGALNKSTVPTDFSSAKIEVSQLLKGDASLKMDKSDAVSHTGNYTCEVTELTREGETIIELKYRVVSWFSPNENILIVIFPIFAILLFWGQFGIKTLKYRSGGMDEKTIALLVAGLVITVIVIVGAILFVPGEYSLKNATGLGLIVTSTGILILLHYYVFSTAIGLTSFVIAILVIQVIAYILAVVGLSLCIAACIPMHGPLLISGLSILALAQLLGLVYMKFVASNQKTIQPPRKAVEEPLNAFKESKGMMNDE
Summary of the method: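 First, His-tagged CD47 and Eu-labelled anti-His antibody met the compound for 30 min; next, site-specifically biotinylated SIRPalpha was added for 30 min; finally streptavidin-APC was added before reading the TR-FRET ratio.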

[5] = target: T1, Tyrosine-protein phosphatase non-receptor type substrate 1 (Homo sapiens) + Leukocyte surface antigen CD47 (Homo sapiens); experiment: CD47-SIRPalpha protein protein interaction - HTRF assay qHTS validation (AID 1347058; active means well fitted curve in the direction sought with a large enough effect in the signal ratio, not every such curve was filed as active; the % refers to the signal ratio;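 further: recombinant soluble extracellular CD47 with His tag and biotinylated SIRPalpha domains; series mostly up to about 38 µM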)
Summary of the method: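 TR-FRET read (Ch1/Ch2 ratio) of soluble extracellular CD47 and Avi-biotinylated SIRPalpha domains in PBS pH 7.4 with 0.05% IGEPAL; 7-point compound titration. Sequential 30 min room-temperature steps; non-biotinylated SIRPalpha as control inhibitor.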

[6] = target: T1, Tyrosine-protein phosphatase non-receptor type substrate 1 (Homo sapiens) + Leukocyte surface antigen CD47 (Homo sapiens); experiment: CD47-SIRPalpha protein protein interaction - Alpha assay qHTS validation (AID 1347059);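 further: bead proximity luminescence from CD47 binding SIRPalpha after compound preincubation with SIRPalpha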
Summary of the method: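 Biotinylated Avi-tagged SIRPalpha (25 nM) preincubated 30 min with compound, then His-tagged CD47 (12.5 nM) added 30 min; AlphaScreen with Ni-NTA acceptor and streptavidin donor beads. PBS pH 7.4, 0.05% IGEPAL, room temperature; 7-point titrations.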

[7] = target: Parathyroid hormone/parathyroid hormone-related peptide receptor (Homo sapiens) (UniProt Q03431); experiment: qHTS for PTHR1 Agonists: Optimization Screen against the NCGC LOPAC library (AID 1347079);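 further: GloSensor cAMP luminescence in HEK-293 GP2 cells expressing human PTHR1 with IBMX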
Sequence of Parathyroid hormone/parathyroid hormone-related peptide receptor (Homo sapiens) (Q03431 whole entry, looked up): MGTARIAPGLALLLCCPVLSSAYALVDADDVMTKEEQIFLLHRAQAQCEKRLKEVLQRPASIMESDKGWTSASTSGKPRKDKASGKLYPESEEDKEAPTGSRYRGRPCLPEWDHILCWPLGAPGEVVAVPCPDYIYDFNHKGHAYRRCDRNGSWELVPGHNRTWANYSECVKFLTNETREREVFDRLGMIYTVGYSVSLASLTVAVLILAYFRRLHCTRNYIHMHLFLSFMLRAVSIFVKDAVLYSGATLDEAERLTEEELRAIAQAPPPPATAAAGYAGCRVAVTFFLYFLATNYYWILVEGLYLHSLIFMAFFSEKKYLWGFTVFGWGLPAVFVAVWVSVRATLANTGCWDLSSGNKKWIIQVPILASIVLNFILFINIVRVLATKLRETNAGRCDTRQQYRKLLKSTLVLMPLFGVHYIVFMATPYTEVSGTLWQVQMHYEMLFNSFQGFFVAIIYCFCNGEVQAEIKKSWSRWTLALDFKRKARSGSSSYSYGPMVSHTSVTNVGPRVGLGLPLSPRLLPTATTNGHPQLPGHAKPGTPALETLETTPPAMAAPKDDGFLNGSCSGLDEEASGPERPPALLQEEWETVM
Summary of the method: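 Compounds were tested across a qHTS titration. PTHR1-expressing GP2 cells report cAMP rises via GloSensor luminescence after 1 hr compound exposure at 37C with IBMX present.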

[8] = target: Atrial natriuretic peptide receptor 2 (Homo sapiens) (UniProt P20594); experiment: Natriuretic polypeptide receptor (hNpr2) antagonism - Pilot subtype selectivity assay (AID 1347050; calls by dose curve)
Sequence of Atrial natriuretic peptide receptor 2 (Homo sapiens) (P20594 whole entry, looked up): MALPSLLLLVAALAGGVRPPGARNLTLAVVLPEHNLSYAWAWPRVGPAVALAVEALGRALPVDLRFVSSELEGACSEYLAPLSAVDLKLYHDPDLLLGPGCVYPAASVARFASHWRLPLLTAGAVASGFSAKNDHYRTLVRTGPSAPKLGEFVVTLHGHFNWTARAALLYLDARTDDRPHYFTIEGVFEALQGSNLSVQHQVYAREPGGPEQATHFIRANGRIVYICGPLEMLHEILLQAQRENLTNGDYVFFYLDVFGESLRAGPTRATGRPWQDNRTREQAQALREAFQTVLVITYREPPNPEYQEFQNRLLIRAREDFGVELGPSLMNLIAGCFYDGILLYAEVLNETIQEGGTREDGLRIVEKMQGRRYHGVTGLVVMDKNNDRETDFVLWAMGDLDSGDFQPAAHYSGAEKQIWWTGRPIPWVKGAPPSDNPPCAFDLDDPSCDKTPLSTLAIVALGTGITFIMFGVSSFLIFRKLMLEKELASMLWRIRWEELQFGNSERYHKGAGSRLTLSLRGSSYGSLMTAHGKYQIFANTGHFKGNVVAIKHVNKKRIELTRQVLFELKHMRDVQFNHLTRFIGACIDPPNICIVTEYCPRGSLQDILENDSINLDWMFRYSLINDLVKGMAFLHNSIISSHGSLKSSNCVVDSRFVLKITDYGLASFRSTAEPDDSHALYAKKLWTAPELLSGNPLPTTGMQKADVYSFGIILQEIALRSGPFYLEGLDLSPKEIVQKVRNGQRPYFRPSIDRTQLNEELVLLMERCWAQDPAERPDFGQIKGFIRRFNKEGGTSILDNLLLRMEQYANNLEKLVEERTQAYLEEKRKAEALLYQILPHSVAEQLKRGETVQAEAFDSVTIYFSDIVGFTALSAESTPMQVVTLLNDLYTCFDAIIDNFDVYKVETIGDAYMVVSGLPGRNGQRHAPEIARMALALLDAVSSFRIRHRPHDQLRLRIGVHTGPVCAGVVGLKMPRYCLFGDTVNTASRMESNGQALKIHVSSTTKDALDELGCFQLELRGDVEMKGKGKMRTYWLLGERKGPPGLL
Summary of the method: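 HEK293 cells expressing hNpr2 and a GloSensor cGMP luciferase sensor, 1500/well, preloaded 2 h with 2% GloSensor reagent, compound 30 min, then 1 nM hNppC for 20 min. Antagonism from luminescence after versus baseline pre-read; LOPAC in 1:5 titrations.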

Measured: Potency

NCCCS(=O)(=O)O
inactive: [1] | [2] | [3] | [4] | [5] | [6] | [7]

COc1cccc(OC)c1OCCNCC1COc2ccccc2O1 (stereo not drawn)
inactive: [1] | [2] | [8] | [3] | [4] | [7]

Nc1nc(SCc2ccc([N+](=O)[O-])cc2)c2ncn([C@@H]3O[C@H](CO)[C@@H](O)[C@H]3O)c2n1
inactive: [1] | [2] | [8] | [3] | [4] | [6] | [7]

CC(C)NC[C@H](O)COc1cccc2[nH]ccc12
inactive: [1] | [2] | [8] | [3] | [4] | [5] | [6] | [7]

Oc1ccccc1O
inactive: [1] | [2] | [8] | [3] | [7]

O=C(O)CCCC[C@@H]1CCSS1
inactive: [1] | [2] | [8] | [3] | [7]
